Source: ChEMBL document CHEMBL3988442, “University of Dundee, Small-Polar-MMV Screening Library” (2021)
For some of these results: Potency and affinity values are given separately.

Assays:
Design in all cases: scale not given: direction of the effect not stated beside the values
[1] = molecular target: Protein translocase subunit SecA (Escherichia coli (strain K12)) (UniProt P10408); test: Assay to Identify E. coli SecA ATPase Inhibitors; type: functional; settings: 30 µM
[2] = molecular target: T1, Ubiquitin-activating enzyme e1, putative (Leishmania donovani (strain BPK282A1)) (UniProt E9BSI1); test: Leishmania donovani Ubiquitin Activating Enzyme (LdE1); type: functional; settings: 30 µM
T1 sequence (whole entry): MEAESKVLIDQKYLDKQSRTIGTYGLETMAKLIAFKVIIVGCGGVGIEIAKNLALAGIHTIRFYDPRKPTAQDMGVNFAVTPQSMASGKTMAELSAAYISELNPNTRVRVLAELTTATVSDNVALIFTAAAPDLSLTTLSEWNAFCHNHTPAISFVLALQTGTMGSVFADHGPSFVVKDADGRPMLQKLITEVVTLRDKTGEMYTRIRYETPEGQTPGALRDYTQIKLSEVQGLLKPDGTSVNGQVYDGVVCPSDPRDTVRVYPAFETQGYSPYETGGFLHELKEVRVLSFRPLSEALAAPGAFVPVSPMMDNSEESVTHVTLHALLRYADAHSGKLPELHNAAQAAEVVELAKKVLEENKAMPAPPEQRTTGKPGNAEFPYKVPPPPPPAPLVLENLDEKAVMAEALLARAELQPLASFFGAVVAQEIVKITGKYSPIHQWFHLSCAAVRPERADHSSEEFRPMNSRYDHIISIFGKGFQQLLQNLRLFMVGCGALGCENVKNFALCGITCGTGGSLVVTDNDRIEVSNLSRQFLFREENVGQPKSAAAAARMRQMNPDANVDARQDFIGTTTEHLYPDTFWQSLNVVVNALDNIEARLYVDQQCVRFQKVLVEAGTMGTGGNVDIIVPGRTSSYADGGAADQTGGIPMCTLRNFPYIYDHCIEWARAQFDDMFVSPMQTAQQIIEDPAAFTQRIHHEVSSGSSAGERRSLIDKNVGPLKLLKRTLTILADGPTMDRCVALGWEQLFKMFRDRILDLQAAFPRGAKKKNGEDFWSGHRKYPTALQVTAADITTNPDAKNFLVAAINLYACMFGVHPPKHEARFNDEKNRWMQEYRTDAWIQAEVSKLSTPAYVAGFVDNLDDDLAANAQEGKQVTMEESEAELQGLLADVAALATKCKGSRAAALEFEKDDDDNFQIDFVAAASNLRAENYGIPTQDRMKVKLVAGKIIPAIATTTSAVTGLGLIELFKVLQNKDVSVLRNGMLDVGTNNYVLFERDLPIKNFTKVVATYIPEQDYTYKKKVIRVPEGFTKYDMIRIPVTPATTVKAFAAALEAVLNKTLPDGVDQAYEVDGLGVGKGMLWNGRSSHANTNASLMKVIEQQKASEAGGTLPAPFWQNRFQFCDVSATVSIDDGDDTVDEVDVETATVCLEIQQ

[3] = molecular target: AMP-activated protein kinase, AMPK (Homo sapiens) (UniProt P54646+O43741+P54619+Q9UGJ0+Q9Y478+Q13131+Q9UGI9); test: AMP-dependent Kinase enzyme assay. An in vitro enzyme assay that detects ADP turnover that is directly proportional to AMPK activity. This uses naive AMPK that is activated during the assay with MK-8722; type: functional; settings: 30 µM
[4] = molecular target: Sialic acid-binding Ig-like lectin 9 (Homo sapiens) (UniProt Q9Y336); test: Hs-Siglec9 ALPHAscreen SOP 20170721; settings: 10 µM
[5] = test system: Trypanosoma cruzi; test: Trypanosoma cruzi phosphomannomutase and mannose-1-phosphate guanylyltransferase assay; type: functional; settings: 10 µM
[6] = molecular target: T2, Arginase-2, mitochondrial (Homo sapiens) (UniProt P78540); test: in vitro enzyme assay to detect the production of urea directly proportional to the activity of Arginase II; type: functional; settings: 33.3 µM; note: in the data most compounds retested in dose-response had high values
T2 sequence (whole entry): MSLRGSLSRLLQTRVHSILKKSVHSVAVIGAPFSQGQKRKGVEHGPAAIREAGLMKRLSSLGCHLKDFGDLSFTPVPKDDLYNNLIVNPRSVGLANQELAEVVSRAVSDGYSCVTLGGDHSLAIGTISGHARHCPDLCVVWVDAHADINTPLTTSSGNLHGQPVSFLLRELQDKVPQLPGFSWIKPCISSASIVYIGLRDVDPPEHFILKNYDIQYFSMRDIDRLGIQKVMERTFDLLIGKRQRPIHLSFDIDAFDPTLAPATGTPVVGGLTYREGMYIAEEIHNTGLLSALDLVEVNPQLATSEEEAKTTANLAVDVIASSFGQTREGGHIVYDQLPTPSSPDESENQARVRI

[7] = molecular target: T3, Proteasome subunit beta (Trypanosoma cruzi) (UniProt O96673); test: Trypanosoma cruzi proteasome chymotrypsin-like activity (TcProtChymo) assay.; note: in the data most compounds retested in dose-response had high values; type: functional; settings: 9.37 µM
T3 sequence (whole entry): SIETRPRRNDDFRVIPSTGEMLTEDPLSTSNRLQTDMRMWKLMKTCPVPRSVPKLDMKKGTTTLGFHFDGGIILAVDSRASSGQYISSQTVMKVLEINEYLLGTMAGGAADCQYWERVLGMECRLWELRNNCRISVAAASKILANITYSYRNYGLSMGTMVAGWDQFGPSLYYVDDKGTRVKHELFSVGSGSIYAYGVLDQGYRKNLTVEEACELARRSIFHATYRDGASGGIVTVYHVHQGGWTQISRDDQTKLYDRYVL

[8] = organism: Homo sapiens; test: To identify inhibition of the IFN signalling (Jak-Stat) pathway via expression of an eGFP reporter gene under the control of an IFN-stimulated response element (ISRE) containing MxA promoter.; type: functional; settings: 30 µM
[9] = molecular target: T4, Tyrosyl-tRNA synthetase, putative (Trypanosoma cruzi (strain CL Brener)) (UniProt Q4DSP6); test: Trypanosoma cruzi tyrosyl tRNA synthetase (TcYRS) _High Tyrosine SOP; type: functional; settings: 30 µM; note: in the data most compounds retested in dose-response had high values
T4 sequence (whole entry): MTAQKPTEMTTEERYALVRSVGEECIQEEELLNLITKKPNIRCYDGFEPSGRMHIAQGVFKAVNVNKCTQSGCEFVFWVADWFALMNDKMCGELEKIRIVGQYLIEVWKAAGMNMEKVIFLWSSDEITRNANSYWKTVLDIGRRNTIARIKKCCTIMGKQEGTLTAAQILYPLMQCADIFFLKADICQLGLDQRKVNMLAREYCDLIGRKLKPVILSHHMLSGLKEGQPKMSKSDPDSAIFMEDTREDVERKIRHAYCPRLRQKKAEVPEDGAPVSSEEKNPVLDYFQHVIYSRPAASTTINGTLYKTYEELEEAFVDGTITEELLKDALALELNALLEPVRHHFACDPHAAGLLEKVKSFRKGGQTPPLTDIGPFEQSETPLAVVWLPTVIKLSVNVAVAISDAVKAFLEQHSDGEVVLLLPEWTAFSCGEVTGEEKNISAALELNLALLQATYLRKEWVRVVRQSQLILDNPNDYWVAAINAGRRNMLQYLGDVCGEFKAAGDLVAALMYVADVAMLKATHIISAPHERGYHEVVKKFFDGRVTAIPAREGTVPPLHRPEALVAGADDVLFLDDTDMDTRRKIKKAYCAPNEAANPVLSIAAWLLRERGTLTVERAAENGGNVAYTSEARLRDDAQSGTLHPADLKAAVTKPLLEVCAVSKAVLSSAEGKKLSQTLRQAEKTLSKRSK

[10] = molecular target: T4, Tyrosyl-tRNA synthetase, putative (Trypanosoma cruzi (strain CL Brener)); test: Trypanosoma cruzi tyrosyl tRNA synthetase (TcYRS) SOP; type: functional; settings: 30 µM
[11] = molecular target: Chromo domain-containing protein 1 (Saccharomyces cerevisiae (strain ATCC 204508 / S288c) (Baker's yeast)) (UniProt P32657); test: ScCHD-1 Enzyme Inhibition Assay; type: functional; settings: 30 µM; note: in the data most compounds retested in dose-response had high values
Chromo domain-containing protein 1 (Saccharomyces cerevisiae (strain ATCC 204508 / S288c) (Baker's yeast)), sequence (P32657 whole entry, the tested form may be a part): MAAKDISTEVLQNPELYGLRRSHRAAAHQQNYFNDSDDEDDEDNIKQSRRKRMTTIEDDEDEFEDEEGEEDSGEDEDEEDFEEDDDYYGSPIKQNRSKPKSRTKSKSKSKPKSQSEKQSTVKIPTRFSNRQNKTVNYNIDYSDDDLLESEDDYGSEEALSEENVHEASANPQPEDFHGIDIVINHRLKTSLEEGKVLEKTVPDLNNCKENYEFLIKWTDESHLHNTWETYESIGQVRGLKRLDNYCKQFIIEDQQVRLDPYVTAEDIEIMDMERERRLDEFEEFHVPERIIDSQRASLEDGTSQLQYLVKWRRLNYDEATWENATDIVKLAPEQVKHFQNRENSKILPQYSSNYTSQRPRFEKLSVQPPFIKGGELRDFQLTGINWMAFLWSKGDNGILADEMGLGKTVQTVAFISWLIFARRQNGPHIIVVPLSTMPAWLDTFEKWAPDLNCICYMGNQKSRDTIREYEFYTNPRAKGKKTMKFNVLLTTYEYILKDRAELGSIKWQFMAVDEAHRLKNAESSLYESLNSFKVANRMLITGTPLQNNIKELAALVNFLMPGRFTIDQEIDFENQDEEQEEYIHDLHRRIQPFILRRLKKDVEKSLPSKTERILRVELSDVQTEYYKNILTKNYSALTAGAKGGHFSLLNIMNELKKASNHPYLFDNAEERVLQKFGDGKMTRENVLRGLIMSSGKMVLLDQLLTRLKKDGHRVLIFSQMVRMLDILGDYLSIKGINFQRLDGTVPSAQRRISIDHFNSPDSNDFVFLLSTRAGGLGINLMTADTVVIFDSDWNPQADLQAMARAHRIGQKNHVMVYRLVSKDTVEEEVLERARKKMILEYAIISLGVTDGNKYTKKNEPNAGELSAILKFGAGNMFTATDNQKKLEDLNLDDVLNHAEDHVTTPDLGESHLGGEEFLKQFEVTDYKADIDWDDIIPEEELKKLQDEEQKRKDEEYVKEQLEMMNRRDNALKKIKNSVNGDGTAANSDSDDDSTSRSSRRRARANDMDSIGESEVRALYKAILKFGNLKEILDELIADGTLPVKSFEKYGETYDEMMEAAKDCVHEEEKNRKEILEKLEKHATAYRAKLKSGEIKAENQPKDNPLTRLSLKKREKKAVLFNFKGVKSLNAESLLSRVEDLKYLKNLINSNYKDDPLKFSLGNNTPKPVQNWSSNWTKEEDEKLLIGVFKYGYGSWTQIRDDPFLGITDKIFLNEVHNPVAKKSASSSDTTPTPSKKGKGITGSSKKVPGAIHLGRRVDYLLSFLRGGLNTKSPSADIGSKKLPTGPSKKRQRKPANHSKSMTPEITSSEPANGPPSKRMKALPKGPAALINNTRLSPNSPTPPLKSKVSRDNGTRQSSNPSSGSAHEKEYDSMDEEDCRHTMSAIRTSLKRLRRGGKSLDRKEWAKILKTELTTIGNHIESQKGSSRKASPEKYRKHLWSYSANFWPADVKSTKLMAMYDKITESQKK

Protein translocase subunit SecA (Escherichia coli (strain K12)), sequence (P10408 whole entry): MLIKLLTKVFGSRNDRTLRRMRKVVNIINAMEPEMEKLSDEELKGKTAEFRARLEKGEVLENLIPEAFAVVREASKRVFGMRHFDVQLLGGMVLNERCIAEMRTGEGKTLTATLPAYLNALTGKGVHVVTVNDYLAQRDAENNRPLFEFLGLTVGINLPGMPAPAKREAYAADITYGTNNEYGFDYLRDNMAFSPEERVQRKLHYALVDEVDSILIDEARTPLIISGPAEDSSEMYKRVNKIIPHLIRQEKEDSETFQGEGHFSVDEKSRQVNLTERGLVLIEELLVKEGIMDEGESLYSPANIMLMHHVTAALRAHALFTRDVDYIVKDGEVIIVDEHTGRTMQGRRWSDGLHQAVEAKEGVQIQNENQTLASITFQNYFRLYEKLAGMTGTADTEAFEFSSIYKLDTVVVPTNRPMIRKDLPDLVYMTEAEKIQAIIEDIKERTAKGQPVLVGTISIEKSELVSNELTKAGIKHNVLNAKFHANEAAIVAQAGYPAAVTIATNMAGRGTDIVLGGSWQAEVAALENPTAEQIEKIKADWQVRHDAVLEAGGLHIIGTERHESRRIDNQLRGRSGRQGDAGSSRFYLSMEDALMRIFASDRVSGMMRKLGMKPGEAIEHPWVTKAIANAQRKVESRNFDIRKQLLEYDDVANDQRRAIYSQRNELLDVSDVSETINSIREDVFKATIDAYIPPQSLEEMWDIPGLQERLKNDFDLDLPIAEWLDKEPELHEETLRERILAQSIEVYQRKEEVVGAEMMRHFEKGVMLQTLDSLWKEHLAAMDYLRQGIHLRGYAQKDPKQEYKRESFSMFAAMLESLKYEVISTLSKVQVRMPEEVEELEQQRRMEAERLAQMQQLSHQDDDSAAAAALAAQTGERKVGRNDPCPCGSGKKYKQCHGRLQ
Sialic acid-binding Ig-like lectin 9 (Homo sapiens), sequence (Q9Y336 whole entry): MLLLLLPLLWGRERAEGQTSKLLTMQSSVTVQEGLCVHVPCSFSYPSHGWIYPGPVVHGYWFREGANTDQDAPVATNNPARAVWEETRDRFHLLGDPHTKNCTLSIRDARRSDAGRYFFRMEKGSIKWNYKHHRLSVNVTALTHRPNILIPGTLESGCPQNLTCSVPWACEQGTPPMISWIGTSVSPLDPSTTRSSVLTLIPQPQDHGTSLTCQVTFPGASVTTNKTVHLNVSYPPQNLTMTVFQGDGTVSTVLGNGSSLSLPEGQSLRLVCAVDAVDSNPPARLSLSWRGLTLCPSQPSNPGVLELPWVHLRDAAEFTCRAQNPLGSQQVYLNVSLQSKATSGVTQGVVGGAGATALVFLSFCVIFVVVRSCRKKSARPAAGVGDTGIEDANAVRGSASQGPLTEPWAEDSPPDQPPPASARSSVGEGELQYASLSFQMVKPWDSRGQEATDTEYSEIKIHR

| SMILES | Percent Effect [1] | Percent Effect [2] | Percent Effect [3] | Percent Effect [4] | Percent Effect [5] | Percent Effect [6] | Percent Effect [7] | Percent Effect [8] | Percent Effect [9] | Percent Effect [10] | Percent Effect [11] |
| --- | --- | --- | --- | --- | --- | --- | --- | --- | --- | --- | --- |
| O=C(c1ccnnc1)N1C[C@H](Oc2cccnc2)[C@H]2OCCC[C@H]21 | -5.64% | 0% | -1.06% | -4.69% | 0.781% | -0.417% | 4.65% | -14.6% | 11.9% | 15.8% | -3.24% |
| CC(C)COC(C)C(=O)NCc1ccc(N(C)C)cc1 (stereo not given) | -2.38% | 23.4% | 3.83% | -18.6% | 2.06% | -2.32% | 23.4% | 5.87% | 5.71% | 30.6% | -26.1% |
| Cc1nn(C)c(C)c1CNC1CCOc2ccccc21 (stereo not given) | -2.99% | 5.41% | -3.93% | -3.92% | -4.01% | -1.74% | 13.7% | 20% | 0% | 8.64% | -2.87% |
| COCCC(=O)N1CCC2(COCc3cnc(-c4ccccc4)nc32)C1 (stereo not given) | -1.59% | 2.67% | 15.5% | -0.802% | -7.48% | 2.56% | 1.15% | 6.76% | -1.06% | 3.85% | -0.943% |
| COc1cccc(CNC(=O)CN2CCCCC2Cn2cccn2)c1 (stereo not given) | -3.05% | 5.2% | 2.66% | 13% | 4.6% | -0.21% | 2.83% | -17% | 3.81% | 11.8% | -17.2% |
| c1cnnc(N2CCCC2CNc2ncnc3c2CCC3)c1 (stereo not given) | -5.27% | 1.27% | 4.89% | -6.25% | -1.95% | 3.66% | 1.54% | -1.2% | 11.5% | 15.2% | 1.39% |
| COc1ccc(Cc2nnc(SC)o2)cc1OC | -4.8% | 0% | -3.66% | 1.57% | 6.72% | -1.56% | 8.72% | -12.7% | 3.83% | 11.1% | -3.69% |
| CO[C@H]1CCN(S(=O)(=O)c2cn(C)cn2)[C@H]1Cc1cnn(C)c1 | -4.55% | 2.67% | 1.72% | 2.33% | -2.51% | -52.9% | 6.15% | 1.21% | -4.17% | -25% | -4.77% |
| O=C(c1ccco1)N1CCOCC2(C1)CN(c1ccccc1)C(=O)CO2 (stereo not given) | -3.5% | 2.67% | 5.75% | 17.4% | -3.86% | -27.8% | -1.54% | 5.08% | 2.08% | -2.5% | -5.45% |
| CCOc1ccccc1OC1CCN(C(=O)c2ccc(=O)[nH]n2)CC1 | -2.99% | 13.2% | 2.58% | 7.38% | 3.76% | 2.3% | 12.9% | 6.53% | 5.39% | 19.5% | -2.32% |
| Cc1nc([C@@H]2C[C@@H]3CCN(C(=O)c4occc4C)C[C@H]3O2)no1 | -6.42% | 0% | 6.51% | 3.94% | -1.74% | -52.1% | 4.1% | 7.9% | -1.04% | -5% | -4.87% |
| COCC(=O)N1CC[C@@H]2O[C@@H](COCc3csc(C)n3)CC[C@@H]21 | -2.35% | 13.5% | 4.29% | -14.3% | -2.25% | 7.96% | 26.9% | -1.3% | 8.65% | 12.8% | -4.47% |
| Cn1nc(C(=O)NCc2ccccn2)c2c1CCS(=O)(=O)C2 | -2.26% | 6.67% | 15% | 1.25% | -6.48% | -11.1% | 16.3% | 11.6% | 6.35% | 12.8% | -9.63% |
| COc1ccc(C(=O)N2CCCCC2Cn2cccn2)c(F)c1 (stereo not given) | -1.68% | 15.6% | 2.24% | 6.84% | 1.5% | -1.42% | 13.7% | -14.3% | 6.8% | 14.6% | -9.15% |
| O=C(c1nc(=O)[nH][nH]1)N1CCCC(c2cc(C(F)(F)F)[nH]n2)C1 (stereo not given) | -9.02% | -8.11% | -7.65% | 26.3% | 11.2% | 2.77% | 10.8% | 15.2% | 5.94% | 13.4% | -7.89% |
| COc1cccc(C)c1C(=O)N1C[C@@H](CN(C)C)[C@@H](CO)C1 | -3.79% | 5.2% | -2.32% | 7.05% | 2.26% | -2.76% | 9.15% | -12.3% | 6.45% | 11.1% | -0.303% |
| CN(C)S(=O)(=O)N1CCC2(COCc3cnc(-c4ccccc4)nc32)C1 (stereo not given) | -3.52% | 13.3% | 1.46% | -2.12% | 4.44% | -1.25% | 12.3% | 12.3% | -8.33% | 2.5% | -4.77% |
| Cc1cc(C)c2cc(CNCC3CCCO3)c3nn(C)c(=O)n3c2c1 (stereo not given) | -1.56% | 9.46% | 5.25% | 0.0533% | 2.17% | -1.62% | 7.96% | 27% | 2.15% | 9.09% | -28.2% |
| Cc1ccc(CN2CC[C@H]3OCC[C@@H](c4nc(C)no4)[C@H]3C2)cc1 | -4.22% | 5.41% | 2.69% | -2.48% | 7.14% | -4.14% | 15.3% | -21.7% | 0% | 10.3% | 0.212% |
| Cc1csc([C@@H]2C[C@@H]3CCN(C(=O)c4ccnnc4)C[C@H]3O2)n1 | 0.296% | 2.6% | 5.97% | 6.2% | -0.296% | -0.645% | -0.174% | 12.4% | 6.35% | 8.97% | -1.14% |
